Source: PubChem BioAssay (several laboratories)
In the library only some 6.6% were active in any assay of this set; here they are far more common.
CSC inhib = blocks cancer stem cells; hit rate 1.1% among 300,000; inhibition, % at 7.5 µM; cancer stem cell-like cells viability, luminescence; AID 2717; in the data active = inhibition above about 75%; tested in HMLE shEcad cells
Mdm2 MdmX PPI = disrupts the human Mdm2-MdmX interaction | SaOS-2 split-luciferase Mdm2/MdmX complementation, luminescence | inhibition, % at 8 µM | hit rate 3% among 330,000 | AID 485346;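 active = inhibition of at least 50% at 8 µM in the primary screen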
Target sequence (O15151 whole entry, looked up): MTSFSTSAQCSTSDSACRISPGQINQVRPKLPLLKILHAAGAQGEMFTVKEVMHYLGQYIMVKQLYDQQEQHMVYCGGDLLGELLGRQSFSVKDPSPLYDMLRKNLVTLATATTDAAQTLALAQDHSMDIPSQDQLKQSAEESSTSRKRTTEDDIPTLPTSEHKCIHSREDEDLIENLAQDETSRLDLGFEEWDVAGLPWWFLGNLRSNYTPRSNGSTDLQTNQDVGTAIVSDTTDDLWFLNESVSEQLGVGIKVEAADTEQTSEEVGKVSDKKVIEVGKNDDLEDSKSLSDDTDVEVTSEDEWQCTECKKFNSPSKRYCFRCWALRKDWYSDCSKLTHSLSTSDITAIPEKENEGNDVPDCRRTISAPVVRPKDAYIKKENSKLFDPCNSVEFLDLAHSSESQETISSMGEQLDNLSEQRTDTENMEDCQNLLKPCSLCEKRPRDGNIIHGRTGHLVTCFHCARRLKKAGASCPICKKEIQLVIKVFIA
Target sequence (Q00987 whole entry, looked up): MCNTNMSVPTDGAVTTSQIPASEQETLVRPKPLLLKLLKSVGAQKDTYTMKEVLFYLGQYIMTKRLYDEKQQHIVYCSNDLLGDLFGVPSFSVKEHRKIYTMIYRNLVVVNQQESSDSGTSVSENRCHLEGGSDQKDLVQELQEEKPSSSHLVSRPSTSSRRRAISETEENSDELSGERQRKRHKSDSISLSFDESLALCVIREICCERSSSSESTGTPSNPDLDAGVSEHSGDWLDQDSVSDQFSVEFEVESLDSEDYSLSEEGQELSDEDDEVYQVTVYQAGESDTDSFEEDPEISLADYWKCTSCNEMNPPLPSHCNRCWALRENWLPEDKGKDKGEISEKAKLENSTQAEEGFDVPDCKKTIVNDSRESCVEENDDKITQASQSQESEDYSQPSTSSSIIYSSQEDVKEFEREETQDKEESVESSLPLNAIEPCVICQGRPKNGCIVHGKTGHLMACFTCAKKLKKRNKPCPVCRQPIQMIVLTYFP
Gli-Sufu antag = blocks Gli-Sufu signaling in a luciferase reporter; hit rate 0.74% among 340,000; Sufu-KO-LIGHT fibroblasts, Gli luciferase reporter luminescence; inhibition, % at 5 µM;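 active = inhibition above about 55%, limit read from the data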;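 also: 0% = DMSO-treated cells and 100% = wells with medium but no cells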
Beta apoptosis = beta cell apoptosis inhibition; INS-1E cytokine-induced death, ATP luminescence, 48 h; percent of positive-control rescue, neutral wells zero; hit rate 0.8% among 300,000; AID 435005; protection from apoptosis, % (test concentration not listed);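 active = Every replicate reaches about 75%, or at least half do and their mean reaches it too, limit read from the data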;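 also: 0% = cytokine-treated negative control wells and 100% = positive control rescue; higher means more ATP so stronger rescue from cytokine killing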
GRIN3A LBD mod = modulates the human NR3A ligand-binding domain. Tm shift relative to glycine control, % at 25 µM. hit rate 2.5% among 340,000. NR3A LBD differential scanning fluorimetry, Tm shift; 0% = protein alone, 100% = glycine-bound protein;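 active = melting temperature shift of at least 10% of the positive control shift, at one fixed dose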
MPTP inh = blocks calcium-induced mitochondrial swelling; hit rate 1.4% among 360,000; AID 602449; inhibition, % at 10 µM; isolated mouse mitochondria, Ca2+ swelling absorbance, 30 min;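 active = inhibition of 50% or more, scaled per plate between neutral and stimulator controls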;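 also: 0% = DMSO wells given calcium and 100% = 1 mM EGTA wells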
Mdm2-MdmX conf = human Mdm2/MdmX binding inhibition, confirmed; AID 489028; inhibition, % at 8 µM; hit rate 55% among 10,000; shares compounds with Mdm2 MdmX PPI; luminescent assay; in the data active = inhibition above about 40%
FLuc counter = inhibits full-length luciferase, flagging false Mdm2/MdmX hits | SaOS-2 full-length luciferase counterscreen, luminescence | hit rate 77% among 6,200 | AID 504607 | inhibition, % at 8 µM | shares compounds with Mdm2 MdmX PPI;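 active = mean inhibition at 8 µM reaching about 37%, which flags the compound as non-specific, limit read from the data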;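 also: p53-null SaOS-2 cells with luciferase driven by a doxycycline-inducible promoter; compound on cells about two nights before reading with doxycycline added after day one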
Numbers without * were called inactive; ? = inconclusive; . = no result given.

SMILES	CSC inhib	Mdm2 MdmX PPI	Gli-Sufu antag	Beta apoptosis	GRIN3A LBD mod	MPTP inh	Mdm2-MdmX conf	others
COc1ccc(-c2nn(-c3ccccc3)cc2C(=O)NC(=S)Nc2cc(Cl)ccc2Cl)cc1	-4.2	73.7*	2.0	1.6	-0.4	2.5	43.5*	FLuc counter=51.0*
COc1ccc(Cl)cc1S(=O)(=O)N1CCCC(C(=O)NCc2ccccc2)C1 (stereo not given)	-3.9	17.8	2.9	7.9	1.8	0.4	.
CC(C)c1cccc(O)c(=O)c1	13.9	86.4*	-2.8	-3.0	-0.5	0.0	74.2*	FLuc counter=27.6
C[C@@]12C(=O)N(CCc3c[nH]c4ccccc34)CC(=O)N1[C@H]1c3ccccc3OC[C@@H]1[C@@H]2c1ccccc1	-14.4	32.0	-0.8	-8.6	-5.7	-2.2	.
COc1cc(CNC(C)(C)CO)cc(Br)c1OCc1ccc(Cl)cc1Cl	?	55.1*	13.9	2.8	-5.6	12.2	40.2*	FLuc counter=101.8*
CN(C(=O)c1ccccc1)C1c2c(ccc3ccccc23)OCC1CO (stereo not given)	-2.9	9.5	-2.2	-3.2	3.2	-1.0	.
O=C(C#Cc1ccccc1)c1ccco1	59.2	97.9*	-6.6	99.8*	-0.2	-0.6	67.5*	FLuc counter=51.5*
CCOC(=O)/C=C/[C@H]1CC(c2ccccc2)(c2ccccc2)CO1	10.5	31.2	-3.5	1.2	-2.7	0.7	.
C/C(=N\NC(=O)COc1ccccc1-c1ccccc1)c1ccccn1	44.7	86.2*	37.1	80.6*	-1.2	-1.1	72.1*	FLuc counter=51.0*
Cc1ccc(-c2csc3nc4c5ccccc5c(NCCCN(C)C)nn4c(=O)c23)cc1	-6.9	100.3*	14.5	6.5	-17.4	2.7	50.3*	FLuc counter=64.1*
Cc1ccc(C(C(=O)NCc2ccco2)N(C(=O)CNC(=O)c2cccs2)c2ccc(C)cc2C)cc1 (stereo not given)	11.7	59.5*	0.1	25.2	-1.5	0.8	3.8
COC(=O)c1ccccc1NC(=O)CSc1nc(-c2ccco2)cc(C(F)(F)F)n1	.	66.7*	38.0	.	-2.7	-0.3	61.8*	FLuc counter=73.6*
COc1ccc(-c2sc3ccccc3c2C#CCO)cc1	67.5	4.9	-6.2	-5.4	-16.8	0.4	.
Oc1ccc(CNc2ccc(F)cc2)c2cccnc12	26.7	85.5*	0.5	92.2*	-9.6	1.4	80.2*	FLuc counter=36.0
COc1ccc(NS(=O)(=O)c2cc(NC(=O)c3ccc(=O)[nH]n3)ccc2C)cc1	.	52.3*	-3.1	5.9	-5.3	-1.2	46.1*	FLuc counter=64.6*
CN(C)c1cc[n+](CC[n+]2ccc(N(C)C)cc2)cc1	-10.1	14.8	-8.1	-9.6	0.2	0.2	.
OCCNc1nc(Nc2ccc(Br)cc2)nc2ccccc12	49.4	69.8*	31.7	22.0	1.2	.	54.9*	FLuc counter=66.8*
Cc1ccc(NC(=O)CC2S/C(=N/N=C3/NC(=O)CS3)NC2=O)cc1 (stereo not given)	-0.7	-10.5	-4.4	5.3	0.7	0.6	.
O=C(Cc1ccc([N+](=O)[O-])cc1)Nc1ccc2c(c1)C(=O)NC2=O	8.2	14.9	-6.4	0.8	3.6	-0.6	.
CCN(CC)c1ncnc2c1cnn2Cc1ccc(Cl)cc1	-3.3	-19.4	4.7	4.7	-1.6	-0.5	.
CCN(C(=O)COC(=O)c1ncc(Cl)c(Cl)c1Cl)c1c(N)n(Cc2ccccc2)c(=O)[nH]c1=O	.	.	6.1	.	-1.2	-0.6	.
COc1cc2ccc(=O)oc2c(O)c1OCC=C(C)C	10.9	-5.9	3.5	-4.1	2.2	-0.9	.
O=C(NNC(=O)c1cc2cc3ccccc3nc2s1)c1cccc(Cl)c1	-2.9	57.3*	-8.5	-1.5	0.0	1.2	36.0	FLuc counter=109.0*
Cc1ccc(-c2cc(C(=O)Nc3ccc(S(=O)(=O)Nc4cc(C)on4)cc3)c3ccccc3n2)c(C)c1	8.4	11.8	4.1	-4.3	-2.5	-0.2	.
COCCn1c(SCC(=O)Nc2cc(C(C)(C)C)nn2-c2ccccc2)nc2ccccc2c1=O	2.6	4.7	18.2	3.5	-2.0	-1.2	.
SMILES	CSC inhib	Mdm2 MdmX PPI	Gli-Sufu antag	Beta apoptosis	GRIN3A LBD mod	MPTP inh	Mdm2-MdmX conf	others
COc1ccc(Cn2c(SCc3ccccc3C)nc3cc(OC)c(OC)cc3c2=N)cc1	99.7*	96.9*	.	108.5*	.	14.5	52.4*	FLuc counter=48.4*
N#Cc1ccc(Nc2nc(-c3ccc(O)cc3O)cs2)cc1C(F)(F)F	84.7*	68.8*	-0.9	8.1	22.7*	23.8	60.8*	FLuc counter=55.0*
Cc1cccc(NC(=O)NNC(=O)c2cc3occc3[nH]2)c1C	-3.7	11.7	-2.3	-5.6	0.7	-0.8	.
CCOc1ccc(C(=O)Nc2ccc(NC(=O)c3ccco3)c(Cl)c2)cc1Cl	11.4	61.9*	-20.6	6.0	-0.2	-6.6	49.2*	FLuc counter=93.7*
COc1cccc(CNC(=O)c2cc3oc4ccccc4c3n2C)c1OC	37.0	97.2*	1.2	-4.8	4.3	-2.7	95.8*	FLuc counter=47.1*
O=C(C=C1CCN(c2ncc(C(F)(F)F)cc2Cl)CC1)NNC(=O)Nc1ccccc1	0.3	16.4	1.0	-7.4	-9.8	9.4	.
COc1ccc(CSCC(=O)N/N=C/c2ccccc2O)cc1	8.6	57.4*	-5.6	-10.0	2.5	-0.7	35.6	FLuc counter=64.8*
CN(C)CCN(Cc1ccco1)C(=O)c1cc2c(Cl)nc3ccccc3c2s1	-12.4	20.7	39.6	-6.9	-1.2	0.7	.
COc1ccccc1NS(=O)(=O)c1cccc(N=C2N=C(N)c3ccccc32)c1	4.0	51.1*	-3.5	-8.0	-5.7	4.2	23.8
CCc1nc2c(c(=O)c3ccccc3n2C)c(=O)n1C1CCCCCC1	33.6	51.7*	12.2	40.6	-4.2	3.1	76.1*	FLuc counter=80.7*
COc1cccc2c(SCC(=O)N/N=C/c3ccc(O)cc3O)cc(C)nc12	.	53.6*	1.3	.	26.4*	-1.0	46.0*	FLuc counter=65.4*
COc1ccc(/C=N/NC(=O)c2cc(C)oc2C)cc1OCc1ccccc1	7.4	61.7*	3.2	0.1	-11.4	-1.3	8.5
O=[N+]([O-])c1ccccc1N/N=C\c1ccccc1Cl	-9.4	-128.3	-78.2	8.3	-0.7	0.8	.
O=C(NC1CCN(Cc2ccccc2)CC1)c1ccc(CS(=O)c2ccccc2Cl)o1 (stereo not given)	.	.	.	.	.	-1.2	.
O=c1[nH]c(SCc2cccc(Cl)c2)nc2[nH]ncc12	20.4	-15.8	-1.4	9.0	-1.8	3.1	.
CCOc1ccccc1NC(=O)CN(c1ccc(OC)cc1)S(=O)(=O)c1c(C)noc1C	58.4	58.5*	5.2	6.8	1.0	2.1	56.5*	FLuc counter=60.0*
O=c1cc(NS(=O)(=O)c2ccccc2)nc(SCc2c(Cl)cccc2Cl)[nH]1	15.9	-4.4	-5.8	-6.1	-11.3	1.1	.
O=[N+]([O-])c1cccc(S(=O)(=O)Nc2ccc(Cc3ccncc3)cc2)c1	-0.3	22.3	9.0	-7.2	-0.8	5.5	.
Cc1nnc(SC(=O)N2c3ccccc3Sc3ccccc32)s1	53.0	96.9*	11.9	-11.8	0.1	0.3	97.6*	FLuc counter=51.8*
CCOC(=O)c1[nH]cnc1C(=O)Nc1ccc([N+](=O)[O-])cc1	9.5	10.2	1.9	8.2	-1.0	-0.4	.
